This is part of a sample that, as a whole, favours compounds with a hit. Of some 79,000 tested, about 15% had one in any assay. Rule as the data show it: active = growth inhibition above about 70%; inactive = the rest.
Legend:
[1] = NCI Yeast Anticancer Drug Screen. Data for the rad50 strain (AID 155);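 also: 0% = growth of vehicle-only cultures of the same strain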; conditions: S. cerevisiae rad50 strain growth inhibition; at 50.0 µM; stronger effect = higher value
Summary of the method: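 Vehicle-treated cultures provide the reference for the growth inhibition reported for compound-exposed, repair-deficient yeast.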

[2] = NCI Yeast Anticancer Drug Screen. Data for the mec2-1 strain (AID 157); conditions: S. cerevisiae mec2-1 strain, at 50.0 µM, stronger effect = higher value
Summary of the method: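 Growth inhibition is read against vehicle-treated controls after compound exposure of the mec2-1 yeast strain, which is defective in DNA damage repair or cell cycle control.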

[3] = NCI Yeast Anticancer Drug Screen. Data for the cln2 rad14 strain (AID 165);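 also: 0% = growth equal to vehicle treated cultures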; conditions: S. cerevisiae cln2 rad14 strain, at 50.0 µM, stronger effect = higher value
Summary of the method: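 Growth inhibition, relative to vehicle-treated controls, is the read-out. The test organism is a yeast strain with defined genetic alterations, cln2 rad14.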

[4] = NCI Yeast Anticancer Drug Screen. Data for the bub3 strain (AID 167); conditions: S. cerevisiae bub3 mutant strain, at 50.0 µM, stronger effect = higher value
Summary of the method: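 Mutant yeast screening strain plus compound; vehicle-treated cultures serve as the 0% inhibition reference.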

[5] = NCI Yeast Anticancer Drug Screen. Data for the mlh1 rad18 strain (AID 175); conditions: S. cerevisiae mlh1 rad18 strain growth inhibition; at 50.0 µM; stronger effect = higher value
Summary of the method: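 Cells of a genetically altered yeast strain, deficient in DNA damage repair, were treated with compound. Their growth was then compared with that of vehicle-treated cultures to give inhibition.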

Measured: growth inhibition

CC1=NN(C(=O)c2ccncc2)C(=O)C1N=Nc1ccc([N+](=O)[O-])cc1Cl (stereo not given)
inactive: [1] 47.1% | [2] 9.95% | [3] -26.1% | [4] -2.1% | [5] 14.1%

Cc1nc2cccc([N+](=O)[O-])c2n1CCCN(C)C
inactive: [1] 1.7% | [2] 6.5% | [3] -8.9% | [4] 18.3% | [5] 10.1%

O=C(Nc1ccn(CCOC(=O)c2ccccc2)c(=O)n1)c1ccccc1
inactive: [1] -9.4% | [2] -21.3% | [3] 14.6% | [4] 23.7% | [5] 47.6%

CN=NNc1ccccc1
inactive: [1] -1.4% | [2] 6.75% | [3] -29.2% | [4] 14.8% | [5] -6.4%

CC1(C)OC2C(CO)OC(n3ccc(N)nc3=O)C2O1 (stereo not given)
inactive: [1] -33% | [2] -12% | [3] -29.9% | [4] 10.6% | [5] -1.75%

CC(=O)[C@@]1(O)CC[C@H]2[C@@H]3C[C@H](C)C4=CC(=O)CC[C@]4(C)[C@H]3[C@@H](O)C[C@@]21C
inactive: [1] -27.9% | [2] -8.8% | [3] -36.2% | [4] 12.7% | [5] -22.4%

COc1cc(C)c(C(=O)/C=C/c2cc(OC)c(O)c(OC)c2)cc1O
inactive: [1] 55.7% | [2] 36.9% | [3] 35.6% | [4] 46.2% | [5] 46.7%

O=C(CCCC(=O)N/N=C/c1ccc(I)cc1)N/N=C\c1ccc(I)cc1
inactive: [1] 29.9% | [2] 9% | [3] 25.1% | [4] -1.05% | [5] 17.7%

COc1ccc(C(c2c(O)c3ccccc3oc2=O)N2CCCC2)c(OC)c1 (stereo not given)
inactive: [1] 7.7% | [2] -5.7% | [3] -25.1% | [4] -1.15% | [5] -3.3%

O=c1c2c(sc3ccccc13)NCN(CCc1ccccc1)C2
inactive: [1] -10.7% | [2] -4.15% | [3] 3.2% | [4] 19.1% | [5] 12.2%

O=C(Nc1ccc(C(=O)O)cc1)Nc1nccs1
inactive: [1] 16.9% | [2] 6.5% | [3] -16.7% | [4] 7.2% | [5] 43.7%

COC/N=C(\NC#N)NCOC
inactive: [1] 20.5% | [2] -1% | [3] 14% | [4] -11.7% | [5] 23.2%

CCOC(=O)c1c(-c2ccccc2)n2c3c(cccc13)CC2
inactive: [1] 6.85% | [2] -5.2% | [3] 6.15% | [4] 6.55% | [5] 27.5%

COc1ccc(C23OC2Oc2cc(OC4CCCCO4)ccc2C3=O)cc1 (stereo not given)
inactive: [1] 10.1% | [2] -8.45% | [3] -6.4% | [4] 0.35% | [5] 2.55%

O=c1oc(-c2ccccc2)c(-c2ccccc2)o1
inactive: [1] 43% | [2] 22.8% | [3] -46.8% | [4] 45.6% | [5] 46.4%

COC(=O)C(=O)C(C(=O)C(=O)Nc1cccc(OC)c1)c1nc2ccc(Cl)cc2[nH]c1=O (stereo not given)
inactive: [1] 21.1% | [2] -1.2% | [3] -10.2% | [4] -35.1% | [5] -25.6%

CC(C)(O)CCc1ccccc1
inactive: [1] -7.75% | [2] -29.3% | [3] 14.8% | [4] -19.3% | [5] 6.6%

Nc1cc2c(cc1Br)-c1ccc(Cl)cc1C2=O
inactive: [1] 1.2% | [2] 5% | [3] -54.4% | [4] 0% | [5] -0.5%

CCCC(CCC)C(=O)O
inactive: [1] -18% | [2] 3.45% | [3] 7.9% | [4] -10.8% | [5] -1.05%

CC[N+](C)(CC)CCOC(=O)c1ccccc1Oc1ccc(C)cc1
inactive: [1] 23.1% | [2] -2.45% | [3] -11.8% | [4] -2.1% | [5] 0.9%

CCCCN=C(OC1C=CCCC1)SC (stereo not given)
inactive: [1] -12.8% | [2] -25.6% | [3] 9.95% | [4] -4.7% | [5] -7.7%

CCCCC1(O)c2ccc3ccccc3c2C(O)(CCCC)c2cccc(-c3ccccc3)c21 (stereo not given)
inactive: [1] 24.1% | [2] -0.05% | [3] -1.75% | [4] -3.15% | [5] 38.8%

c1ccc(-c2cnc3cccnc3n2)cc1
inactive: [1] -2.1% | [2] -24.7% | [3] -36.5% | [4] -10.1% | [5] -12.6%

O=C(CSc1nnc(-c2ccc(N=Cc3ccc(Cl)cc3)cc2)o1)Nc1ccc([N+](=O)[O-])cc1
inactive: [1] 14.7% | [2] -7.65% | [3] -53.8% | [4] -11.3% | [5] 14.9%

Cc1ccccc1N=Cc1ccc(N(CCC#N)S(=O)(=O)c2ccccc2)cc1
inactive: [1] 11.7% | [2] -8.3% | [3] 18.7% | [4] 0.95% | [5] 15%

Cc1ccc(S(=O)(=O)OC2C3OC(C)(C)OC3OC2C(c2cc(O)c3c(c2O)C(=O)c2ccccc2C3=O)c2cc(O)c3c(c2O)C(=O)c2ccccc2C3=O)cc1 (stereo not given)
inactive: [1] -35.5% | [2] -25.6% | [3] -5% | [4] -8.2% | [5] -25.1%

O=C1C(O)=C(Br)C(=O)C(O)=C1Br
inactive: [1] 6.2% | [2] -12.2% | [3] -12.1% | [4] 15.4% | [5] 11.6%

COC1C(=O)c2ccccc2N1C(C)=O (stereo not given)
inactive: [1] 7.85% | [2] -2.25% | [3] -18.2% | [4] -6.85% | [5] 1.15%

O=C(N/N=C\c1ccc(Cl)cc1)Nc1ccc2ccccc2c1
inactive: [1] 2.9% | [2] 11.1% | [3] 12.9% | [4] 20% | [5] 29.1%

CC(C1=CC=C2[C@@H]3CCC4CC(N(C)C)CC[C@]4(C)C3CC[C@]12C)N(C)C=O (stereo not given in full)
inactive: [1] 6.8% | [2] 8.6% | [3] 6.35% | [4] 4.45% | [5] 1.65%

Cc1onc(-c2c(F)cccc2Cl)c1C(=O)Nc1cc2cc([N+](=O)[O-])ccc2oc1=O
inactive: [1] 12.3% | [2] -13.7% | [3] 8.15% | [4] 2.8% | [5] 12.5%

NC(Cc1ccc(O)cc1)C(=O)NCCS(=O)(=O)O (stereo not given)
inactive: [1] 1.5% | [2] 9.85% | [3] 11.2% | [4] 18.6% | [5] 0.65%

CCOC(=O)Nc1cc2c(c(N)n1)N=C(CN(C)c1ccccc1)CN2
inactive: [1] 22.9% | [2] 6.15% | [3] 16.3% | [4] 35% | [5] 30.3%

CCc1ccccc1NC(=O)C(=O)C(C(=O)c1ccc(OC)cc1)c1ccc(OC)cc1 (stereo not given)
inactive: [1] 19% | [2] 11.9% | [3] 16.4% | [4] 4.45% | [5] 9.05%

COc1ccc2c(c1)C(=O)OCCC2
inactive: [1] 25.4% | [2] 17.5% | [3] 10.3% | [4] -36.4% | [5] -9.95%

CC1=CC(=O)CCC1c1ccccc1 (stereo not given)
inactive: [1] -52.6% | [2] -4.75% | [3] 0.8% | [4] -10.4% | [5] -5.95%

CC(=O)NC(CCCCNC(=O)OC(C)(C)C)C(=O)O (stereo not given)
inactive: [1] -31.9% | [2] -42.2% | [3] 7.45% | [4] -2.85% | [5] -39.1%

COC(=O)C1OC1c1ccncc1 (stereo not given)
inactive: [1] 19.1% | [2] 6.15% | [3] 5.3% | [4] 0.1% | [5] 5.5%

CCCc1nc2c([nH]1)c(=O)n(C)c(=O)n2C
inactive: [1] 22.6% | [2] -14.3% | [3] 9.85% | [4] -21.1% | [5] 22.6%

From PubChem BioAssay (NCI)
